Assay results from PubChem BioAssay (NCI).
This is part of a sample that, as a whole, favours compounds with a hit. Of some 83,000 tested, about 20% had one in any assay.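 A percent growth of 40 corresponds to 60% growth inhibition; 0 means no net growth; -100 means all cells died. Active threshold: below 10.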 The source made the active and inactive calls.

Legend:
Assay in all cases: NCI-60 one-dose screen, 48 h (100 = growth as untreated, 0 = no growth, -100 = all killed)
Details in all cases: 10 µM
[1] = tested on: DU-145 prostate
[2] = tested on: K-562 leukemia
[3] = tested on: MALME-3M melanoma
[4] = tested on: MDA-MB-231 breast
[5] = tested on: SF-268 CNS
[6] = tested on: SF-295 CNS
[7] = tested on: SF-539 CNS
[8] = tested on: UACC-257 melanoma
[9] = tested on: M14 melanoma

Measured: growth

CN(C)c1ccc(/C=C/c2nc3ccccc3c(=O)n2CC(=O)Nc2ccc(Cl)cc2)cc1
active: [7] -63.6%
inactive: [1] 36.7% | [2] 68.7% | [3] 15.5% | [4] 35.1% | [5] 58.5% | [6] 27.9% | [8] 78.7% | [9] 65.2%

CN1C/C(=C\c2ccc(O)cc2O)c2[o+]c3cc(O)ccc3cc2C1
active: [7] -8.51%
inactive: [1] 78.7% | [2] 34.9% | [3] 26.5% | [4] 14.2% | [5] 70% | [6] 92.5% | [8] 58.5% | [9] 55.2%

CCOc1ccc2ncc(C#Cc3cncc(C(=O)Nc4ccc(CN5CCN(C)CC5)c(C(F)(F)F)c4)c3)n2n1
active: [1] -96.7% | [2] 4.86% | [3] -81.9% | [4] -88.9% | [5] -49.4% | [6] -88.5% | [7] -97.9% | [8] -62.2% | [9] -73%

COc1ccc2[nH]cc(/C=N/Nc3cccc(Cl)n3)c2c1
active: [4] 3.25%
inactive: [1] 64.4% | [2] 19.9% | [3] 76.3% | [5] 32.8% | [6] 47.2% | [7] 26.8% | [8] 84.3% | [9] 49.5%

O=C1N/C(=N\c2nccs2)S/C1=C\c1cccs1
active: [9] 9.09%
inactive: [1] 53.2% | [2] 20.1% | [3] 28.9% | [4] 47.6% | [5] 44.7% | [6] 13.4% | [7] 21.8% | [8] 49.6%

COc1cc(/C=C/C(=O)c2ccc(NC(=O)CSc3nnc(-c4c[nH]c5ccccc45)n3-c3ccccc3)cc2)cc(OC)c1OC
inactive: [1] 79.6% | [2] 28.6% | [3] 95.2% | [4] 64.2% | [5] 85.4% | [6] 74.3% | [7] 60.8% | [8] 106% | [9] 81.1%

O=C1c2ccccc2C(=O)c2c1c(C(=O)c1ccc(Cl)cc1)n1c2ccc2c3ccccc3ccc21
inactive: [1] 108% | [2] 106% | [3] 101% | [4] 89.9% | [5] 105% | [6] 99.1% | [7] 88.5% | [8] 107% | [9] 107%

Nc1cc(-c2cccc(C(=O)NCc3ccc4c(c3)OCO4)c2)ccn1
inactive: [1] 101% | [2] 74.4% | [3] 99.3% | [4] 102% | [5] 91.5% | [6] 90.7% | [7] 93% | [8] 106% | [9] 108%

O=C(Cc1ccc2c(c1)CN(C1CCC(=O)NC1=O)C2=O)NCCc1ccccc1 (stereo unspecified)
inactive: [1] 66.8% | [2] 20.2% | [5] 31.3% | [6] 17% | [7] 29.1% | [8] 92.2%
active: [3] -59.7% | [4] -32.2% | [9] 7.92%

Cc1cc(C)nc(NS(=O)(=O)c2ccc(N/C(N)=N/c3nccc(-c4cccs4)n3)cc2)n1
inactive: [1] 109% | [2] 89.3% | [3] 94.2% | [4] 87% | [5] 99.4% | [6] 92.6% | [7] 80.4% | [8] 111% | [9] 106%

O=C(Nc1cccc([N+](=O)[O-])c1)Nc1cccc([N+](=O)[O-])c1
inactive: [1] 82% | [2] 57.6% | [3] 98.6% | [4] 87.5% | [5] 79.9% | [6] 76.3% | [7] 93% | [8] 93.2% | [9] 87.2%

O=C(NO)c1ccc(Cn2ccc3c(NCc4ccccc4)ncnc32)cc1
active: [3] -5.08% | [4] -18% | [6] -68.2% | [7] -71.1% | [8] -20.8% | [9] -9.73%
inactive: [1] 10.3% | [2] 12.2% | [5] 19%

O=C(CNc1nc(-c2ccccc2)cs1)Nc1ccc(Br)cc1
active: [1] -92.3% | [2] 6.7% | [3] -82.4% | [4] -92.5% | [5] -12.5% | [6] -97.5% | [7] -98.3% | [8] -73.8% | [9] -86.5%

COc1ccc(-c2ccc(SCC(=O)Nc3ccc(C#N)cc3)nn2)cc1
inactive: [1] 105% | [2] 90% | [3] 78.6% | [4] 85.4% | [5] 99.1% | [6] 81.3% | [7] 71% | [8] 98.9% | [9] 93%

CCOC(=O)c1c(CSc2ccccc2)n(C)c2cc(CN(C)C)c(O)c(CN(C)C)c12
inactive: [1] 60.8% | [2] 19.7% | [4] 16% | [5] 71.3% | [6] 46.9% | [7] 50.5% | [8] 54.3% | [9] 47.6%
active: [3] -15.3%

O=c1c2ccccc2nc(COc2ccccc2)n1/N=C/c1ccc(F)cc1
inactive: [1] 91.4% | [2] 69.8% | [3] 115% | [4] 88% | [5] 99.7% | [6] 89.4% | [7] 89.6% | [8] 99.8% | [9] 98.8%

Cc1ccc(-c2cc(C(=O)N=Nc3c(O)[nH]c4ccc(Br)cc34)c3ccccc3n2)cc1
inactive: [1] 85.8% | [2] 17.8% | [3] 80.2% | [4] 41.7% | [5] 80.9% | [6] 76.5% | [7] 76% | [8] 103% | [9] 75.6%

CN1C(=O)N(C)C2SC(N/N=C/c3ccccc3)=NC21 (stereo unspecified)
inactive: [1] 97.1% | [2] 19.2% | [3] 61.6% | [4] 56.5% | [5] 82.9% | [6] 66.6% | [7] 64.5% | [8] 90.5% | [9] 48.4%

CC1(c2ccccc2)NC(=O)N(CC(=O)Nc2ccc(C(=O)/C=C/c3ccc(Br)cc3)cc2)C1=O (stereo unspecified)
inactive: [1] 59.8% | [2] 14.5% | [3] 72.9% | [4] 54.3% | [5] 30.9% | [6] 37% | [7] 39.9% | [8] 48.4% | [9] 23.3%

Cc1ccc(CNC(=O)Cc2ccc3c(c2)CN(C2CCC(=O)NC2=O)C3=O)cc1 (stereo unspecified)
inactive: [1] 30.2% | [2] 14.5% | [7] 18.6% | [8] 70.5%
active: [3] -64.1% | [4] -36.7% | [5] 9.5% | [6] 6.35% | [9] -23.5%

Cc1ccc2nc(COc3ccc(C(=O)NNC(=S)NC(=O)c4ccccc4)cc3)[nH]c2c1
inactive: [1] 64.7% | [2] 21.8% | [3] 80.9% | [4] 71.5% | [5] 55.2% | [6] 25.3% | [7] 41.9% | [8] 83.4% | [9] 65.2%

COc1ccc(-c2cc(-c3cc(C(=O)c4ccc(Br)cc4)n4ccc(C)cc34)nc(N)c2C#N)cc1
active: [7] 5.3%
inactive: [1] 75.9% | [2] 92.6% | [3] 74.4% | [4] 59.7% | [5] 93.9% | [6] 89.1% | [8] 88% | [9] 64.6%

CC(=O)C1=C(C)NC(SCC(=O)Nc2ccc(S(=O)(=O)Nc3cc(C)on3)cc2)=NC1c1ccccc1 (stereo unspecified)
inactive: [1] 109% | [2] 104% | [3] 100% | [4] 110% | [5] 107% | [6] 106% | [7] 101% | [8] 103% | [9] 108%

COC(=O)C[C@](O)(CCCC(C)(C)O)C(=O)O[C@H]1C(OC)=C[C@@]23CCC(=O)N2CCc2cc4c(cc2[C@@H]13)OCO4
inactive: [1] 103% | [2] 96.7% | [3] 81.5% | [4] 117% | [5] 101% | [6] 103% | [7] 93.3% | [8] 109% | [9] 102%

Cc1ccc(C(=O)NNC(=O)CSc2nc3ccccc3c(=O)[nH]2)cc1
inactive: [1] 105% | [2] 97.6% | [3] 91.7% | [4] 91.1% | [5] 101% | [6] 96.3% | [7] 98.7% | [8] 105% | [9] 108%

Cc1noc2c(Cc3ccccc3)nn(CC(=O)N/N=C/c3ccc(F)cc3)c(=O)c12
inactive: [1] 65.2% | [2] 96.7% | [4] 44.3% | [5] 62.6% | [6] 25.9% | [7] 66.9% | [8] 67.4% | [9] 66.1%
active: [3] -1.4%

Cn1cc(/C=N/Nc2cccc(Cl)n2)c2ccccc21
inactive: [1] 72.5% | [2] 20.2% | [3] 70.7% | [4] 51.6% | [5] 56% | [6] 73.5% | [7] 64.6% | [8] 88.8% | [9] 55.4%

CCOC(=O)c1sc(N/N=C(\C)c2ccc3c(c2)Nc2ccccc2S3)nc1C
inactive: [1] 44.9% | [3] 31.9% | [4] 18.5% | [5] 56.9% | [7] 33.8% | [8] 35.8% | [9] 19.4%
active: [2] 1.72% | [6] -14.9%

CCCCOc1ccc(Nc2nc3ccccc3nc2Nc2ccc(OCCCC)cc2)cc1
inactive: [1] 87.9% | [2] 77.3% | [3] 106% | [4] 109% | [5] 82% | [6] 87.5% | [7] 106% | [8] 97.3% | [9] 88.5%
